An excerpt weighted towards active compounds, which were near 6.7% of everything screened.
BoNT-F LC inh – blocks Botulinum neurotoxin F light chain protease | Multiplex microsphere protease cleavage assay, flow cytometry | inhibition, % at 10 µM | 0.22% of 360,000 active | AID 588497; in the data active = inhibition above about 35%, passing the limit was not always enough; inconclusive = no clear call, values can overlap the other calls; note: plate controls were buffer without enzyme for full effect and enzyme alone for no effect
FBA Mtb inh – Mtb fructose-bisphosphate aldolase inhibition; AID 588726; purified M. tuberculosis FBA, fluorescence read-out; 2.3% of 360,000 active; inhibition, % at 1 µM; in the data active = inhibition above about 27%;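 note: 0% = vehicle and 100% = reference inhibitor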
Target sequence (P9WQA3 whole entry, looked up): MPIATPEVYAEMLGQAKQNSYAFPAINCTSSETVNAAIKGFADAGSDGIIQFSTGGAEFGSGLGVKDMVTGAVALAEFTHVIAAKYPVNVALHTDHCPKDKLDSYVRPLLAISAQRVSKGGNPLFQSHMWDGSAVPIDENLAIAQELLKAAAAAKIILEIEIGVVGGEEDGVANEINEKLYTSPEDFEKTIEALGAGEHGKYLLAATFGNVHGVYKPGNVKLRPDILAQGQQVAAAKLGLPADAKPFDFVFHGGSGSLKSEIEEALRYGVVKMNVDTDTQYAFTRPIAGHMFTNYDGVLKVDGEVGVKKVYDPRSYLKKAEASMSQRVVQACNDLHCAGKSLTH
BoNT-A LC inh2 – BoNT A light chain protease inhibition. multiplex microsphere protease substrate cleavage, flow cytometry. inhibition, % at 10 µM. AID 588499. 0.17% of 360,000 active; note: plate controls were buffer without enzyme for full effect and enzyme alone for no effect
GDH-TPI counter-1 – counter-screen for M. tuberculosis FBA inhibitors: GDH-TPI coupled enzymes | GDH-TPI coupled enzyme counterscreen, NADH absorbance | inhibition, % at 4.8 µM | 1.2% of 360,000 active; in the data active = inhibition above about 30%;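 note: 0% = DMSO wells and 100% = wells lacking the enzyme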
Autofluor counter – flagged as autofluorescent in microsphere protease counterscreen | compound autofluorescence counterscreen, microsphere flow cytometry; active compounds read high | fluorescence intensity (no concentration beside the values) | 3.1% of 360,000 active | AID 624483; in the data active = fluorescence intensity above about 16000; inconclusive = no clear call, values can overlap the other calls
Anthrax LF prot – blocks Bacillus anthracis lethal factor protease | inhibition, % at 10 µM | multiplex microsphere protease cleavage assay, LF | 0.12% of 360,000 active; note: plate controls were buffer without enzyme for full effect and enzyme alone for no effect
Mtb FBA inh conf – Mtb FBA inhibition, confirmed | shares compounds with FBA Mtb inh | purified M. tuberculosis FBA, fluorescence read-out | inhibition, % at 1 µM | 78% of 5,600 active | AID 651616; in the data active = inhibition above about 27%;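 note: 0% = vehicle wells and 100% = reference inhibitor wells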
GDH-TPI counter-2 – counter-screen for M. tuberculosis FBA inhibitors: GDH-TPI coupled enzyme inhibition. shares compounds with FBA Mtb inh. GDH-TPI coupled enzyme counterscreen, fluorescence. inhibition, % at 1 µM. 81% of 5,600 active; in the data active = inhibition above about 10%
GDH-TPI DR – inhibits GDH-TPI coupling enzymes in dose response; GDH-TPI coupled enzyme assay, fluorescence, artifact counterscreen; shares compounds with FBA Mtb inh; 79% of 170 active; AID 652145; IC50, µM; call rule not given here
* marks the source's active call; other numbers are inactive results; ? = inconclusive; nt = no result given; + = active, no number. Cut-off read from the data, not from the text of the source, unless noted: active = inhibition above about 30%; inconclusive = no clear call, values can overlap the other calls; inactive = below that.

SMILES	BoNT-F LC inh	FBA Mtb inh	BoNT-A LC inh2	GDH-TPI counter-1	Autofluor counter	Anthrax LF prot	Mtb FBA inh conf	GDH-TPI counter-2	others
CCOC(CCNC(=O)c1cn(CCOC)c(=O)c2c1c1ccccc1n2C)OCC	-12.5	29.8*	0.9	5.2	3758	-9.2	77.2*	65.8*
O=C(Cn1cc([N+](=O)[O-])cn1)Nc1nc2ccccc2s1	-6.9	-1.1	-2.5	9.2	10041	-1.5	nt	nt
Cn1c(=NCC(O)COc2ccccc2)sc2ccccc21 (stereo unspecified)	1.5	-0.8	0.5	-1.9	4616	2.1	nt	nt
COc1cc2cc(CN(Cc3nnnn3Cc3ccccc3)CC3CCCO3)c(=O)[nH]c2cc1OC (stereo unspecified)	1.2	35.0*	-0.4	0.0	4006	7.2	135.8*	144.4*
O=c1[nH]c2ccc(N/C(=N/S(=O)(=O)c3ccccc3)c3ccccc3)cc2[nH]1	-14.8	-3.0	-1.3	4.3	2673	-1.3	nt	nt
CC1(C)N=C(/C=N/O)C=[N+]1[O-]	-1.0	-0.5	-0.5	4.5	2939	-1.8	nt	nt
CCOc1ccc2oc(C(=O)OCC(=O)N3CCCC(C)C3)c(C)c2c1 (stereo unspecified)	nt	48.5*	nt	3.8	nt	nt	94.8*	78.2*
Cc1ccc(C)c(N2CCN(S(=O)(=O)c3ccc4c(c3)CCN4C(=O)CCC(=O)O)CC2)c1	-6.7	-1.9	-0.1	4.8	5743	5.7	nt	nt
CCOC(=O)c1cc2c(=O)n3ccccc3nc2n(Cc2ccco2)c1=NC(=O)c1ccc(OC)cc1OC	-3.1	103.9*	3.2	16.0	4621	0.5	91.3*	88.1*
COc1ccc(NC(=S)NNC(=O)C(C)n2nc(C)c([N+](=O)[O-])c2C)cc1 (stereo unspecified)	2.1	4.8	-0.2	13.1	7710	-5.9	nt	nt
COC(=O)c1ccc(N(CC(=O)NC2CCCC2)C(=O)c2ccc(C)s2)cc1	-3.9	1.1	0.3	-3.9	5841	-2.9	nt	nt
COc1ccc(-c2cn3cc(C(=O)NN)ccc3n2)cc1	-2.0	41.8*	-0.1	4.3	3767	-1.9	88.6*	78.0*
CCCCOc1ccccc1NC(=O)c1ccco1	-1.6	6.2	1.9	2.2	2400	-7.9	nt	nt
NC(=O)c1ccccc1N/C=C1\CCCCC1=O	-1.9	27.7*	0.9	3.1	2380	1.4	91.1*	73.4*
CCc1nc2ccc(C(=O)NCCc3ccccc3OC)cc2nc1CC	-4.9	0.1	0.5	5.2	5891	-1.8	nt	nt
CC(C)Cn1c(SCC(=O)N2CCc3ccccc3C2)nc(O)cc1=O	-29.4	1.1	-1.6	4.8	3696	-8.2	nt	nt
[O-][n+]1nc2ccccc2c2ccccc21	4.8	37.2*	0.5	13.4	3826	-9.9	87.8*	77.7*
COc1ccc(COc2cc(-c3cccc(OC)c3)nc3ccc(NC(=O)C(C)C)cc23)cc1	-1.3	42.9*	0.0	4.5	3823	1.5	87.3*	71.1*
COCCN1C(=O)N(c2cccc(OC)c2)C(=O)C1CC(=O)Nc1ccc(OC)cc1 (stereo unspecified)	-13.7	-0.6	-1.9	-2.5	3820	-2.6	nt	nt
Cc1cccc(Cc2cnc(NC(=O)C3=NCCN3)s2)c1	-2.6	2.0	-0.2	7.4	4229	-5.0	nt	nt
Cc1ccc(CNC(=O)CSc2nc3ccccc3c(=O)n2CC2CCCO2)cc1 (stereo unspecified)	-10.2	4.1	-0.6	9.8	6188	-1.1	nt	nt
COc1ccc(-c2nnc3sc(-c4ccco4)nn23)cc1OC	-16.0	1.6	-0.5	5.9	8184	-6.1	nt	nt
CCCCn1nc2cc(C(=O)NCC34CC5CC(CC(C5)C3)C4)ccc2c1OC	2.0	30.7*	-0.9	8.5	3672	-3.7	56.7*	42.8*
O=C(N/N=C/c1ccc(N2CCOCC2)cc1)C1COc2ccccc2O1 (stereo unspecified)	-7.6	38.2*	-1.5	14.7	4533	-10.7	43.6*	41.5*
c1ccc(Cn2c(-c3ccccc3)nc3nc4ccccc4nc32)cc1	8.7	56.3*	2.1	43.2*	7521	0.1	161.1*	132.0*
SMILES	BoNT-F LC inh	FBA Mtb inh	BoNT-A LC inh2	GDH-TPI counter-1	Autofluor counter	Anthrax LF prot	Mtb FBA inh conf	GDH-TPI counter-2	others
Cc1oc2cc(O)ccc2c(=O)c1-c1nncn1-c1ccccc1	-2.8	9.9	-0.4	12.3	3460	-5.9	nt	nt
CCOc1ccc(C(=O)NCc2ccco2)cc1OCC	-0.8	1.7	0.3	3.7	?	-18.7	nt	nt
Cn1cccc1/C=C(\C#N)C(N)=S	nt	-18.7	nt	17.1	nt	nt	nt	nt
O=c1c(Cl)c(O)c2cccc3c4ccccc4n1c23	-1.2	85.5*	-0.2	15.3	2550	0.4	85.7*	63.6*
CC(=NCc1ccccc1)c1ccccc1O	4.4	-1.9	0.5	5.8	3612	1.6	nt	nt
C(=C\c1ccccc1)/CN1CCN(C(CCc2ccccc2)c2nnnn2-c2ccc3c(c2)OCCO3)CC1 (stereo unspecified)	-3.8	0.9	-0.1	nt	6229	0.4	nt	nt
Cc1cc(C)c2c(N)c(C(=O)NN3CC(=O)N(c4ccccc4F)CC3=O)sc2n1	-1.2	62.1*	0.5	2.5	2808	-3.6	104.4*	86.8*
CC(=O)NN1C(=O)c2ccccc2NC1c1ccccn1 (stereo unspecified)	0.7	27.3*	-0.2	0.4	8956	-1.0	14.3	10.1	GDH-TPI DR=5.98*
COc1ccc(NC(=S)N(CCCOC(C)C)C2CCN(C(C)=O)CC2)cc1Cl	8.0	1.7	-0.3	7.2	4048	13.7	nt	nt
O=S(=O)(c1ccc(F)cc1)N1CCN(CCOc2ccccc2)CC1	6.7	-3.6	-0.3	0.4	4207	-8.7	nt	nt
CCCn1nc2cc(C(=O)NCCc3cccs3)ccc2c1OCC	-2.0	54.7*	-0.5	18.7	3784	-10.5	-5.9	-5.9
CSc1ccc(/C=C/C(=O)OCC(=O)NCC2CCCO2)cc1 (stereo unspecified)	2.9	45.2*	0.5	30.0	8856	0.4	52.7*	49.3*
Cc1ccc2c(CN3CCN(S(=O)(=O)c4ccc(Cl)cc4)CC3)cc(=O)oc2c1C	8.1	5.0	4.4	-1.4	5633	3.0	nt	nt
C=CCOc1ccc2c(CC)cc(=O)oc2c1C	0.0	40.8*	-0.1	6.9	2418	-0.6	+	164.4*
CCOC(=O)c1cc(-c2ccc(Cl)cc2)nc2c1c(=O)[nH]c(=O)n2CCOC	5.3	53.4*	-0.3	6.6	4197	-3.8	68.2*	46.2*
CCOC(=O)C1=C(C)NC(SCC(N)=O)=C(C#N)C1c1ccccc1 (stereo unspecified)	-13.1	0.7	-0.6	5.7	7427	-3.4	nt	nt
Nc1cc(-c2nc3ncccc3o2)ccc1Cl	-0.6	37.7*	-1.1	23.1	6553	-9.2	86.5*	70.6*
COCCNC(=O)c1cc2c(s1)-c1ccc(Cl)cc1SC2	10.4	45.6*	0.9	2.9	3966	2.3	173.9*	160.1*
C#CCOc1ccc2c3c(c(=O)oc2c1)CCCC3	-21.2	45.8*	2.3	-2.5	3331	1.5	+	+
O=c1[nH]c2ccccc2nc1-c1cccs1	-1.2	103.9*	8.7	14.7	6489	8.0	142.6*	106.6*
